Source: PubChem BioAssay (SRMLSC)
NADH coupling: inhibitors of PK/LDH coupling enzymes, profiling panel, artefact control, biochemical, MLSMR library; AID 774, 2007; coupled PK/LDH NADH assays, four targets; actives 0.02% (n = 65,000); IC50, µM (series often up to 10 µM), for inactives: top-dose inhibition;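 active = single-dose screening hits from any of four coupled enzyme assays that gave an IC50 when retested across doses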;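 also: the DPM-DC format reads NADH fluorescence rather than 340 nm absorbance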
Spn PMK inh: S. pneumoniae PMK inhibitors, primary screen, biochemical, mevalonate pathway, pilot trial included. actives 0.49% (n = 65,000). phosphomevalonate kinase (Streptococcus pneumoniae D39). inhibition, % at 10 µM. purified PMK, PK/LDH-coupled NADH absorbance 340 nm. AID 539, 2006;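 active = top-ranked compounds by inhibition in the single 10 µM screen, taking a fixed number of the strongest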;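 also: 0% = full reaction with DMSO carrier and 100% = background rate without enzyme reaction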
DPM-DC inhibit: S. pneumoniae DPM-DC inhibitors, primary screen, biochemical, PK/LDH-coupled NADH fluorescence | purified DPM-DC | calls only at 10 µM | actives 0.49% (n = 65,000) | AID 556, 2006;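 active = the 320 compounds with the highest percent inhibition in the single-dose primary screen, excluding strongly autofluorescent ones, cut at about 32% in these data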;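 also: kinetic rate of NADH fluorescence loss reporting ADP formed by the decarboxylase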
Spn MK inh: S. pneumoniae MK inhibitors, primary screen, biochemical, PK/LDH-coupled NADH absorbance; mevalonate kinase [Streptococcus pneumoniae D39]; purified MK, PK/LDH-coupled NADH absorbance 340 nm; inhibition, % at 10 µM; actives 0.48% (n = 65,000);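 active = ranked among the strongest by inhibition in the single 10 µM screen, a fixed top-ranked set picked for dose follow-up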
Autofluor 339: intrinsic fluorescence of library compounds, ex339/em460 – biochemical, MLSMR library, data from DPM-DC assay, artefact control, profiling panel. fluorescence fold increase at 10 µM. actives 5.5% (n = 65,000). compound autofluorescence, ex339/em460 nm, NADH buffer; active compounds read high; 1 = no-compound wells, NADH background;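 active = at 10 µM, mean starting fluorescence two-fold or more over control wells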;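 also: signal is the first read of a kinetic run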
A340 absorber: compound light absorbance at 340 nm, profiling panel, artefact control, biochemical, MLSMR library, data from PS, PMK, MK assays | compound absorbance at 340 nm, fold over control | fold change at 10 µM | 65,000 tested, under 10 active | AID 708, 2007;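 active = at 10 µM dose, initial 340 nm absorbance at least 2 fold that of control wells; inactive = change under 2 fold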;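 also: initial absorbance extrapolated from kinetic A340 decline of NADH oxidation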
Starred values were filed as active, the others as inactive; i = inactive; . = no result shown; + = active, no number; [ ] = remark or other dose. Most compounds without a hit are left out; they make up all but 6.5% or so of the library.

SMILES	NADH coupling	Spn PMK inh	DPM-DC inhibit	Spn MK inh	Autofluor 339	A340 absorber
Cc1cccc(-n2c(=O)[nH]c3c(C(N)=O)nc(CC(C)C)nc32)c1	5.0%	9.0	.	0.0	5.11*	1.04
Cn1c(=N)c(S(=O)(=O)c2ccc(F)cc2)cc2c(=O)n3ccccc3nc21	13.0%	15.0	.	10.0	3.35*	1.02
COc1ccc(OC)c(C(c2nnnn2C2CCCC2)N2CCN(c3ccccc3)CC2)c1 (centres undefined)	7.0%	11.0	i	9.0	1.07	0.99
O=C(Nc1cc(=O)c2ccccc2o1)N1CCCCC1	4.0%	0.0	i	11.0	1.18	1.11
O=C1C(Cl)=C(NCC2CCCO2)C(=O)N1Cc1ccccc1 (centres undefined)	22.0%	13.0	+	7.0	0.57	1.01
Cc1ccc(-n2c(SCC(=O)NCc3ccco3)nnc2-c2cccnc2)c(C)c1	17.0%	11.0	+	5.0	1.33	1.02
Cc1c(NC(=O)CN2c3cccc4cccc(c34)S2(=O)=O)c(=O)n(-c2ccccc2)n1C	2.0%	9.0	+[may fluoresce]	5.0	2.52*	1.01
CCOc1ccccc1-c1nc(C(N)=O)c2[nH]c(=O)n(-c3cccc(C)c3)c2n1	10.0%	10.0	i	0.0	2.53*	1.05
Cc1cccn2c(=O)c3cc(C#N)c(=NC(=O)c4ccccc4)n(Cc4ccco4)c3nc12	7.0%	11.0	.	3.0	2.26*	1.09
COc1ccccc1CNC(=O)CCS(=O)(=O)c1ccc2c(c1)CCCN2C(C)=O	5.0%	3.0	i	11.0	1.13	1
CCCOc1ccc(C2C(=O)N(C3CCCCC3)CC(=O)N2CCCOCC)cc1OC (centres undefined)	9.0%	26.0*	i	0.0	0.99	0.98
CCCOC(=O)CC1C(=O)NCCN1Cc1ccccc1C (centres undefined)	7.0%	14.0	i	7.0	1.09	1.03
CC1CCc2cc(F)ccc2N1C(=O)c1ccc2c(c1)OCO2 (centres undefined)	3.0%	3.0	i	4.0	1.12	1.04
CC(C)C(c1nnnn1CCc1ccccc1)N1CCOCC1 (centres undefined)	0.0%	0.0	i	0.0	1.07	1.03
O=C(CSc1nc2ccccc2n1-c1ccccc1)NCC1CCCO1 (centres undefined)	7.0%	3.0	i	7.0	1.13	1.05
COC(=O)c1ccc(C(=O)OC)c(NC(=O)CCc2ccc(C)o2)c1	6.0%	1.0	i	7.0	1.41	1.02
CCOC(=O)Cc1c(C)nc2c(-c3ccccc3)c[nH]n2c1=O	6.0%	9.0	.	3.0	2.24*	1.1
Cc1ccccc1-n1c(SCc2cc(=O)n3ccccc3n2)nc2[nH]ncc2c1=O	4.0%	9.0	i	3.0	2.22*	1.1
c1ccc2c(c1)[nH]c1c(N3CCN(C4CCCCC4)CC3)ncnc12	5.0%	0.0	.	9.0	2.33*	1.06
CCOC(=O)CNc1c(-c2ccc(Cl)cc2)nc2cnccn12	10.0%	20.0	.	0.0	4.86*	1.09
COc1ccccc1-c1c(C)oc2c(CN3CCN(C)CC3)c(O)ccc2c1=O	10.0%	8.0	.	11.0	2.35*	1.07
CC12C=CC3(CN(Cc4ccccc4)C(=O)C3C1C(=O)NCc1ccco1)O2 (centres undefined)	8.0%	20.0	i	3.0	1.03	0.98
CCC(Sc1nccn1C)C(=O)Nc1cccc2ccccc12 (centres undefined)	14.0%	41.0*	i	1.0	1.08	0.99
N#Cc1c(N)oc(-c2ccc3c(c2)OCO3)c1-c1ccc2c(c1)OCO2	9.0%	15.0	.	2.0	2.13*	1.09
CCOC(=O)c1cnn2c(C(F)(F)F)cc(-c3ccco3)nc12	7.0%	6.0	.	8.0	4.33*	1.16
SMILES	NADH coupling	Spn PMK inh	DPM-DC inhibit	Spn MK inh	Autofluor 339	A340 absorber
NC(=O)CCc1c[nH]c2ccccc12	4.0%	5.0	i	6.0	1.18	1.03
O=C(c1cc2c(=O)oc3ccccc3c2s1)N1CCN(c2ccccn2)CC1	3.0%	0.0	i	10.0	0.94	1.13
Cc1ccc(-c2c3c(=O)n(C)c(=O)n(C)c3c3c(C)cc(C)nn23)cc1	6.0%	11.0	i	6.0	1.09	1.05
COc1ccc2[nH]c(=O)c(CN(Cc3ccco3)C(=O)c3ccccc3)cc2c1	8.0%	8.0	.	8.0	3.74*	1.06
CCOC(=O)CCCSc1nc2sc(C)c(C)c2c(=O)[nH]1	3.0%	9.0	i	1.0	1.09	1.05
Cc1ccc(NC(=O)c2c(-c3c(F)cccc3Cl)noc2C)cc1F	1.0%	0.0	i	2.0	1.12	1.03
O=C(NC(C(=O)c1ccccc1)N1CCCCC1)c1ccccc1 (centres undefined)	4.0%	9.0	i	2.0	1.08	1.04
CCOC(=O)c1cc(-c2ccco2)nc2c1c(C)nn2-c1ccccc1	7.0%	5.0	i	0.0	2.55*	1.08
CC(C)OCCCNC(=O)CN1C(=O)CC(C)(C)S(=O)(=O)c2ccccc21	17.0%	0.0	i	44.0*	0.94	1.02
CCCCN(C)C(=O)c1oc2ccc(S(=O)(=O)N3CCCCCC3)cc2c1C	3.0%	10.0	i	0.0	1.02	0.97
CCn1c(COc2ccccc2C)nnc1SCC(=O)N1CCCCC1	9.0%	27.0*	i	1.0	1.06	0.96
O=C(CSc1cccc2cccnc12)NCc1ccco1	5.0%	9.0	.	0.0	4.87*	1.05
Cc1ccc(-c2cc(C(F)(F)F)n3ncc(C(=O)NCc4ccco4)c3n2)cc1	18.0%	9.0	+	8.0	1.77	1.09
CC(C)CCn1nnnc1C(c1ccc(F)cc1)N1CCN(C(=O)c2ccco2)CC1 (centres undefined)	9.0%	26.0*	i	0.0	1.05	1.01
CN(C)c1ccc(-c2nn3c(-c4ccc(Cl)cc4)nnc3s2)cc1	1.0%	0.0	i	2.0	1.34	1.03
CCN(CC)c1ccc(C2C(C(=O)OCCOC(C)C)=C(C)NC3=C2C(=O)CCC3)cc1 (centres undefined)	4.0%	0.0	i	0.0	1.35	1.1
Cc1c(NC(=O)CC2CC(C)OC2=O)c(=O)n(-c2ccccc2)n1C (centres undefined)	9.0%	11.0	i	15.0	1.11	0.97
O=C(c1cc2ccccc2oc1=O)N1CCN(c2ccc(N3CCOCC3)nn2)CC1	1.0%	0.0	i	1.0	1.07	1.01
COc1ccc(-c2nnc(SCC(=O)NC(C)c3ccccc3)o2)cc1OC (centres undefined)	3.0%	4.0	i	4.0	1.1	1.01
Cc1ccc(C)n1-c1ccc(N2CCOCC2)nc1	5.0%	1.0	.	8.0	3.73*	1.06
COc1ccc(-n2c(/C=C(\C)O)nc(=O)c3c(C)cc(C)nc32)cc1	7.0%	14.0	i	2.0	1.07	1.35
